# Laboratory results as given in PMC7862700, “An all-to-all approach to the identification of sequence-specific readers for epigenetic DNA modifications on cytosine”.
# Legend:
# Experiment in all cases: DAPPL (digital affinity profiling via proximity ligation, sequencing); 10 mM Tris-HCl pH 7.5, 50 mM NaCl, 1 mM DTT, 4% glycerol, room temperature, 30 min; GST-TFs on glutathione beads, 16-mer random dsDNA library, 0.1% formaldehyde crosslink after washing; high values mean tight binding
# FEV = target: T1, FEV (Homo sapiens, UniProt Q99581 1-238); details: protein: recombinant; tags: N-terminal GST; dsDNA, one strand shown
# T1 sequence: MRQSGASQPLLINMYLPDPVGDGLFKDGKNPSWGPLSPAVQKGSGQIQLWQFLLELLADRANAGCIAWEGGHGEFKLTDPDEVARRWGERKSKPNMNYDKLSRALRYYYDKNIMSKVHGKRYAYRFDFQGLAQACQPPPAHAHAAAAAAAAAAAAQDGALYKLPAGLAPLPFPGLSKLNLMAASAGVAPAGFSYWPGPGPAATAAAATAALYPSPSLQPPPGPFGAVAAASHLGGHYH
# Procedure, shortened: (§1)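 Yeast served to express human transcription factors as GST fusions, which were then captured on glutathione beads and labelled with DNA barcodes. Pooled with a tag-only sample, they were incubated with 200 nmole of a 16-mer random double-stranded DNA library for 30 min at room temperature in Tris/NaCl/DTT/glycerol buffer, washed, crosslinked with 0.1% formaldehyde, ligated by proximity, amplified by PCR and sequenced. Dividing each hexamer's read frequency for a factor by its frequency for the tag-only sample gives the binding signal.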
# ETV5 = ETV5 (Homo sapiens, UniProt P41161 1-510); details: protein: recombinant; tags: N-terminal GST; dsDNA, one strand shown
# Sequence of ETV5 (P41161 whole entry): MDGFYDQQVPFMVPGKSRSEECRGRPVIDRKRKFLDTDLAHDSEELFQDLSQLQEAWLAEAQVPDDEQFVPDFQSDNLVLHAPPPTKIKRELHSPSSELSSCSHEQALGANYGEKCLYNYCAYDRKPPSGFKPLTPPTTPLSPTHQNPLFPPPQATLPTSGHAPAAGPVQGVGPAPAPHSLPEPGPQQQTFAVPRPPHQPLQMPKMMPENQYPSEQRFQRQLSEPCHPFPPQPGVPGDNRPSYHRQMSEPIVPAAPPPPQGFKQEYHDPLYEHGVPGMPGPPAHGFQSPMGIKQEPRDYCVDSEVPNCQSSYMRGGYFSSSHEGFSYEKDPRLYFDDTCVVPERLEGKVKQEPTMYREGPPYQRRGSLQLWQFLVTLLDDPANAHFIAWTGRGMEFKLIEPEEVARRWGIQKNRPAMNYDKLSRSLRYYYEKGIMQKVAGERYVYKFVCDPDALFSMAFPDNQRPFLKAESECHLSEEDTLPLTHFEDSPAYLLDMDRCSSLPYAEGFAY
# Procedure, shortened: as §1
# HSF1 = HSF1 (Homo sapiens, UniProt Q00613 1-529); details: protein: recombinant; tags: N-terminal GST; chain copies: 3; dsDNA, one strand shown
# Sequence of HSF1 (Q00613 whole entry): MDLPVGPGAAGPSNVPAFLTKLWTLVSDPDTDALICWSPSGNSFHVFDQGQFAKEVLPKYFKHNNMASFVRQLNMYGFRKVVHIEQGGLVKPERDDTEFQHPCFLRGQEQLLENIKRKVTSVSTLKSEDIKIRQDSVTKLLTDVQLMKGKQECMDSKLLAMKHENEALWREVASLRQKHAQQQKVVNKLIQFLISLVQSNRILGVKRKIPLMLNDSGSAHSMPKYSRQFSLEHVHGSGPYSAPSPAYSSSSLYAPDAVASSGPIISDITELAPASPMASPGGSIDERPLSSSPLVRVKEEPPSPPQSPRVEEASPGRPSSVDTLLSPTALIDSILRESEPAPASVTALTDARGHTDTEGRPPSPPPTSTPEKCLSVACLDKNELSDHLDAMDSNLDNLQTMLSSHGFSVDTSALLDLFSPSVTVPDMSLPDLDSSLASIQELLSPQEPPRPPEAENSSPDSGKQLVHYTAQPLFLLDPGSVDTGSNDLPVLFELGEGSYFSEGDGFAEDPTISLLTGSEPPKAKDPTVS
# Procedure, shortened: as §1
# SPIC = target: T2, SPIC (Homo sapiens, UniProt Q8N5J4 1-248); details: protein: recombinant; tags: N-terminal GST; dsDNA, one strand shown
# T2 sequence: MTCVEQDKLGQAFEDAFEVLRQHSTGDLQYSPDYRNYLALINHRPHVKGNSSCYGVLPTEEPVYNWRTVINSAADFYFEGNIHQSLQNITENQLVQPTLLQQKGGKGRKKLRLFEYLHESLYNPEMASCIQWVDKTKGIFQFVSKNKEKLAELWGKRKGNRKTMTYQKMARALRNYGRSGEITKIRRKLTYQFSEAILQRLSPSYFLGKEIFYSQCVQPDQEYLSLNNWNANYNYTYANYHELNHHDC
# Procedure, shortened: as §1
# ELF4 = ELF4 (Homo sapiens, UniProt Q99607 1-663); details: protein: recombinant; tags: N-terminal GST; dsDNA, one strand shown
# Sequence of ELF4 (Q99607 whole entry): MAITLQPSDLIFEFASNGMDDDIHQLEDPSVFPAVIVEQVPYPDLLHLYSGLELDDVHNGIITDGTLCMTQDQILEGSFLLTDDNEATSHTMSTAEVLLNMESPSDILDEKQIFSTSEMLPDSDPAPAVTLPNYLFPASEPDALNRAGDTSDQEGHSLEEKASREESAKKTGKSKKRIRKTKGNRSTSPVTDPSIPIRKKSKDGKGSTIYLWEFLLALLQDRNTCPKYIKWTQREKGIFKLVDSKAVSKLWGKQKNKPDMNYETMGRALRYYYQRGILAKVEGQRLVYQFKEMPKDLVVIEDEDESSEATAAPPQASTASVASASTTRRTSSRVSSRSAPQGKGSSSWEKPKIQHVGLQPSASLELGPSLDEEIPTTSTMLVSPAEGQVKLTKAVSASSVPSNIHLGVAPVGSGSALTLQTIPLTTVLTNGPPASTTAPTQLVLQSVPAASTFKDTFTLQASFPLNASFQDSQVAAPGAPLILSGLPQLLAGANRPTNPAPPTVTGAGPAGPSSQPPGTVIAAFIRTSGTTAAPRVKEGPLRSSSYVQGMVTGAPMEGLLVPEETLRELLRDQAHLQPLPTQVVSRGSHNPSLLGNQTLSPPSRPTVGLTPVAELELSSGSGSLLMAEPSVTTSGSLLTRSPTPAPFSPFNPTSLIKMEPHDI
# Procedure, shortened: as §1
# ELK4 = target: T3, ELK4 (Homo sapiens, UniProt P28324-2 1-405); details: protein: recombinant; tags: N-terminal GST; dsDNA, one strand shown
# T3 sequence: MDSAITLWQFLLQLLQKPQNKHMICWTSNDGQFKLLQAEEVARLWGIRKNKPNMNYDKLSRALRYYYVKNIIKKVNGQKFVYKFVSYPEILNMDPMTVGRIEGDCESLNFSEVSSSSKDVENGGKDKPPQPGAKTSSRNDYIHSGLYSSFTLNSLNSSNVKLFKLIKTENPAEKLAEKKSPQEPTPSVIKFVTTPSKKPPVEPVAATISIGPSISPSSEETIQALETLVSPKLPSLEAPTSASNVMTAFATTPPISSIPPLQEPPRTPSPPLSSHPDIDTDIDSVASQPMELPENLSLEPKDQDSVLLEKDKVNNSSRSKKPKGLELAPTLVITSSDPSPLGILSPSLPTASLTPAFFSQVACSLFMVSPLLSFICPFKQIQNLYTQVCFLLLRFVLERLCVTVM
# Procedure, shortened: as §1
# ETV2 = target: T4, ETV2 (Homo sapiens, UniProt O00321 1-342); details: protein: recombinant; tags: N-terminal GST; dsDNA, one strand shown
# T4 sequence: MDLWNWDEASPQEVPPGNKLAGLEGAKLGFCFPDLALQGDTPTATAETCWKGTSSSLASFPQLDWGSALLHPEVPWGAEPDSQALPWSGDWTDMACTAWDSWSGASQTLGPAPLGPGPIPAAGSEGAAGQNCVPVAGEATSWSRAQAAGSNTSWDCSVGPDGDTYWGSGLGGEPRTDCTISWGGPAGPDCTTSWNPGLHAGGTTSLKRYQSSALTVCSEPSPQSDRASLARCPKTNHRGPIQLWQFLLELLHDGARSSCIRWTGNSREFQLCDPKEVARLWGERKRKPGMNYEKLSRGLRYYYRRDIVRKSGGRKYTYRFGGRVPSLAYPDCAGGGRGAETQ
# Procedure, shortened: as §1
# ELF3 = target: T5, ELF3 (Homo sapiens, UniProt P78545 1-371); details: protein: recombinant; tags: N-terminal GST; dsDNA, one strand shown
# T5 sequence: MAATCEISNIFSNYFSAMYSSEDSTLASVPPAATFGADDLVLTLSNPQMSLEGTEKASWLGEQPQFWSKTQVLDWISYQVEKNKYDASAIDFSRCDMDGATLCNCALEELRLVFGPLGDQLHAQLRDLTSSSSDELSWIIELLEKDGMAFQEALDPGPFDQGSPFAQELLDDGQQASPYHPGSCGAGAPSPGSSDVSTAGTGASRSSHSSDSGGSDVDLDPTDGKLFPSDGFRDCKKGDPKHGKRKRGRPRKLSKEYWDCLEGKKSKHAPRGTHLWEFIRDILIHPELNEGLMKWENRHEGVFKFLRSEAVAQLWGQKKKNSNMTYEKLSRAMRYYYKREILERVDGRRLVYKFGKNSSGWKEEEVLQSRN
# Procedure, shortened: as §1
# CRX = CRX (Homo sapiens, UniProt O43186 1-299); details: protein: recombinant; tags: N-terminal GST; dsDNA, one strand shown
# Sequence of CRX (O43186 whole entry): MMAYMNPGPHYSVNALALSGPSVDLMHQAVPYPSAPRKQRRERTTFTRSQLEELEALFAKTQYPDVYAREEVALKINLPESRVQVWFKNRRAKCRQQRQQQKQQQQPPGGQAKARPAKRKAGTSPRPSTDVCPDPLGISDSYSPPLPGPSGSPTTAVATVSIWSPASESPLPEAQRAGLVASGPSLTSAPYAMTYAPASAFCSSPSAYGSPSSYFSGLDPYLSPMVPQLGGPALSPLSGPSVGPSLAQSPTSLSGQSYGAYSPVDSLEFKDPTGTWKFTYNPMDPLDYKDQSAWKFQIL
# Procedure, shortened: as §1
# ETV1 = ETV1 (Homo sapiens, UniProt P50549 1-477); details: protein: recombinant; tags: N-terminal GST; dsDNA, one strand shown
# Sequence of ETV1 (P50549 whole entry): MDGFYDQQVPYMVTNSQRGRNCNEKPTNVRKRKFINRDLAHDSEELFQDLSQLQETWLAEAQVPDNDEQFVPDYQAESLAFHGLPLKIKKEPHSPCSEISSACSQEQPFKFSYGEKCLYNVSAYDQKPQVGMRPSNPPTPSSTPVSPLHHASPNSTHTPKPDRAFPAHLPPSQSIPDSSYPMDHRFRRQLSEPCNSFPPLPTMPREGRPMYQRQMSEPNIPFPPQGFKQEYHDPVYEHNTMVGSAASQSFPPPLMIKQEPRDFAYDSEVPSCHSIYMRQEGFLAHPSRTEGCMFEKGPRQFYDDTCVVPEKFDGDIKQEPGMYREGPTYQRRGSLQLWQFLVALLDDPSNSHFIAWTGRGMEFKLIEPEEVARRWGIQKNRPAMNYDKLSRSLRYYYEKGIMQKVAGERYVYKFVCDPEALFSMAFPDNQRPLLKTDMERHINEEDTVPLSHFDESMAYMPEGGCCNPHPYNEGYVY
# Procedure, shortened: as §1
# ERF = target: T6, ERF (Homo sapiens, UniProt P50548 1-548); details: protein: recombinant; tags: N-terminal GST; dsDNA, one strand shown
# T6 sequence: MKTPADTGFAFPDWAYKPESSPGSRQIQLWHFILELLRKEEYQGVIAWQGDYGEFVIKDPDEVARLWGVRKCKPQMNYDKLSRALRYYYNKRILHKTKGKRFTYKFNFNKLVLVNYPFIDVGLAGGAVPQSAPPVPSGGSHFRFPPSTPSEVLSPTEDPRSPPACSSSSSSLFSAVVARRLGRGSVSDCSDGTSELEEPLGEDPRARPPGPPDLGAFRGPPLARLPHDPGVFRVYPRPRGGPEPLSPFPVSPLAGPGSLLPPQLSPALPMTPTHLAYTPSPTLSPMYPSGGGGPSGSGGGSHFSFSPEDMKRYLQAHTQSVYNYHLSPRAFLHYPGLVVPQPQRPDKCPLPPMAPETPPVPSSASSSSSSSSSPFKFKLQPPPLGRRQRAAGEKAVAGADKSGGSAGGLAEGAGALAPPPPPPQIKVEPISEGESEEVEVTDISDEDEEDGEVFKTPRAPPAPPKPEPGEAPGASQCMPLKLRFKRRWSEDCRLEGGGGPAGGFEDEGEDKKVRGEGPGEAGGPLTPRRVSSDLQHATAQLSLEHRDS
# Procedure, shortened: as §1
# ETV3L = target: T7, ETV3L (Homo sapiens, UniProt Q6ZN32 1-361); details: protein: recombinant; tags: N-terminal GST; dsDNA, one strand shown
# T7 sequence: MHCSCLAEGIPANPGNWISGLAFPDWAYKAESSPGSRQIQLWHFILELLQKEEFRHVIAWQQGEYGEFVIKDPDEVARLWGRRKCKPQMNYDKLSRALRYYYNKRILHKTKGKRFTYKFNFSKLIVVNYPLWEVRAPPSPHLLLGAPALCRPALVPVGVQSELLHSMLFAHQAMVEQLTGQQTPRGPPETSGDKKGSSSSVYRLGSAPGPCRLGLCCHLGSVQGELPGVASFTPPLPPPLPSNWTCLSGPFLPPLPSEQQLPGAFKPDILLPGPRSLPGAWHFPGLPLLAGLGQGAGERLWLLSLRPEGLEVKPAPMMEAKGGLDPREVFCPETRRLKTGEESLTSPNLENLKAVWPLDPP
# Procedure, shortened: as §1
# ETS2 = target: T8, ETS2 (Homo sapiens, UniProt P15036 1-469); details: protein: recombinant; tags: N-terminal GST; dsDNA, one strand shown
# T8 sequence: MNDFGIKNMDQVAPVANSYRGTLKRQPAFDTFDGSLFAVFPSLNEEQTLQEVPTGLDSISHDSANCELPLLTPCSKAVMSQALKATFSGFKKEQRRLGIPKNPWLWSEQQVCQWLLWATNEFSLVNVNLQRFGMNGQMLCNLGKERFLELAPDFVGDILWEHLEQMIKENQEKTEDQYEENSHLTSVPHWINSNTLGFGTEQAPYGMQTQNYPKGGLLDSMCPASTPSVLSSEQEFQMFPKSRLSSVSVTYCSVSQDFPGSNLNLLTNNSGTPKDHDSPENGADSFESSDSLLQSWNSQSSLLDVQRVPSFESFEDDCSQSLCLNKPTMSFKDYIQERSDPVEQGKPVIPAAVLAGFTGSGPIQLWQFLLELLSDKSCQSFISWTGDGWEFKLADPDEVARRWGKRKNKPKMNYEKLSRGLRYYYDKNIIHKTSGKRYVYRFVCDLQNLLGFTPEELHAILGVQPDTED
# Procedure, shortened: as §1
# SPDEF = target: T9, SPDEF (Homo sapiens, UniProt O95238 1-335); details: protein: recombinant; tags: N-terminal GST; dsDNA, one strand shown
# T9 sequence: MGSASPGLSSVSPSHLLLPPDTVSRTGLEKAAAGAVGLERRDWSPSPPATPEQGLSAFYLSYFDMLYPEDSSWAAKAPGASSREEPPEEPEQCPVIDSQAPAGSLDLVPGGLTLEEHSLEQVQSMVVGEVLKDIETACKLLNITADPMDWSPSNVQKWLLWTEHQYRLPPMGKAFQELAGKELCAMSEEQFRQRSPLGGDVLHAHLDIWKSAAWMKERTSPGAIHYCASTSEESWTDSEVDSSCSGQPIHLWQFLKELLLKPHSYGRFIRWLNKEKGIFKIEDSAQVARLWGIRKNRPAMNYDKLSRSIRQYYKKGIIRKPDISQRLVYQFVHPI
# Procedure, shortened: as §1
# ETV7 = target: T10, ETV7 (Homo sapiens, UniProt Q9Y603 1-341); details: protein: recombinant; tags: N-terminal GST; dsDNA, one strand shown
# T10 sequence: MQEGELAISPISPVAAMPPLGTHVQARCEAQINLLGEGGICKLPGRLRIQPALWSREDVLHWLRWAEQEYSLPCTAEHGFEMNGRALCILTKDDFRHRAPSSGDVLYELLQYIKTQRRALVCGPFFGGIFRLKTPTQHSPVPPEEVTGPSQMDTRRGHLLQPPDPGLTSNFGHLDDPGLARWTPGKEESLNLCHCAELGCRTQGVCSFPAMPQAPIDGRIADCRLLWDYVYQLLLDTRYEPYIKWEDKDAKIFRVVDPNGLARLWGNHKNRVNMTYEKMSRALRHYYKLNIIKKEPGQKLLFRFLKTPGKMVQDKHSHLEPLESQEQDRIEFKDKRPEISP
# Procedure, shortened: as §1
# ELF5 = target: T11, ELF5 (Homo sapiens, UniProt Q9UKW6-2 1-255); details: protein: recombinant; tags: N-terminal GST; dsDNA, one strand shown
# T11 sequence: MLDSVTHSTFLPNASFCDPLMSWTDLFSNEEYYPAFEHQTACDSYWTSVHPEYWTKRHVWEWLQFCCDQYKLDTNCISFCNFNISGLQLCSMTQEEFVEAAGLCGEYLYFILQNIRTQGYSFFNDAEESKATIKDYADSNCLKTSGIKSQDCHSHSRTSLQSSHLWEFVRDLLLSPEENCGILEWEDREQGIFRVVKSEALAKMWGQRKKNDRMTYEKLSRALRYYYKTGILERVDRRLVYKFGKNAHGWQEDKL
# Procedure, shortened: as §1
# ETV3 = target: T12, ETV3 (Homo sapiens, UniProt P41162-2 1-143); details: protein: recombinant; tags: N-terminal GST; dsDNA, one strand shown
# T12 sequence: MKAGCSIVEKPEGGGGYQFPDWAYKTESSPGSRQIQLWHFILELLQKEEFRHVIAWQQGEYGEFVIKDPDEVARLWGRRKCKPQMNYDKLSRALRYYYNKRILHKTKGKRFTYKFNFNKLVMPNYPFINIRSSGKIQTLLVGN
# Procedure, shortened: as §1
# ETV6 = ETV6 (Homo sapiens, UniProt P41212 1-452); details: protein: recombinant; tags: N-terminal GST; dsDNA, one strand shown
# Sequence of ETV6 (P41212 whole entry): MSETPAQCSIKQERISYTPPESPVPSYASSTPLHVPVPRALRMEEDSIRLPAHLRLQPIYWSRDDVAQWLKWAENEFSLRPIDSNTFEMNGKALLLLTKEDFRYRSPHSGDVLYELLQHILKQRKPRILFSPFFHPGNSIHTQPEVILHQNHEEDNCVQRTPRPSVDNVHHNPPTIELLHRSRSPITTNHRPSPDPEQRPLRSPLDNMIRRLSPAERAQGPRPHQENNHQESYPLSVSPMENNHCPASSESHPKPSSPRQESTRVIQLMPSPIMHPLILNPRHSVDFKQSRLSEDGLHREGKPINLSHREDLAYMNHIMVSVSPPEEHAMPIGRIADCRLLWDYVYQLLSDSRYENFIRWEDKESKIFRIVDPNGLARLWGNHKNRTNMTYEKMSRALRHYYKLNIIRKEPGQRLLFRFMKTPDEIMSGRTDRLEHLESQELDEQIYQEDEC
# Procedure, shortened: as §1
sequence,measurement,setting,value
CTCAGC,binding signal,FEV,"1.3 fold enrichment (6-mer frequency, TF over GST control)"
same,binding signal,ETV5,"1.11 fold enrichment (6-mer frequency, TF over GST control)"
same,binding signal,HSF1,"1.1 fold enrichment (6-mer frequency, TF over GST control)"
same,binding signal,SPIC,"1.16 fold enrichment (6-mer frequency, TF over GST control)"
same,binding signal,ELF4,"1.27 fold enrichment (6-mer frequency, TF over GST control)"
same,binding signal,ELK4,"1.24 fold enrichment (6-mer frequency, TF over GST control)"
same,binding signal,ETV2,"1.31 fold enrichment (6-mer frequency, TF over GST control)"
same,binding signal,ELF3,"1.2 fold enrichment (6-mer frequency, TF over GST control)"
same,binding signal,CRX,"1.31 fold enrichment (6-mer frequency, TF over GST control)"
same,binding signal,ETV1,"1.28 fold enrichment (6-mer frequency, TF over GST control)"
same,binding signal,ERF,"1.1 fold enrichment (6-mer frequency, TF over GST control)"
same,binding signal,ETV3L,"1.36 fold enrichment (6-mer frequency, TF over GST control)"
same,binding signal,ETS2,"1.22 fold enrichment (6-mer frequency, TF over GST control)"
same,binding signal,SPDEF,"1.15 fold enrichment (6-mer frequency, TF over GST control)"
same,binding signal,ETV7,"1.21 fold enrichment (6-mer frequency, TF over GST control)"
same,binding signal,ELF5,"1.08 fold enrichment (6-mer frequency, TF over GST control)"
same,binding signal,ETV3,"1.32 fold enrichment (6-mer frequency, TF over GST control)"
same,binding signal,ETV6,"1.2 fold enrichment (6-mer frequency, TF over GST control)"
